# Reference: PubChem BioAssay (NCI)
# About 83,000 compounds went through this panel and 20% of them were active in at least one assay; those are over-represented in the sample as a whole.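 The endpoint reported here, percent growth, reads 100 for growth as untreated, 0 for no net growth and -100 for all cells dead.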 Active and inactive are the calls of the source. Rule for the calls: active = growth percent below 10; inactive = the rest.
# System: MDA-MB-468 breast
# Experiment: NCI-60 one-dose screen, 48 h (100 = growth as untreated, 0 = no growth, -100 = all killed)
# Conditions: 10 µM unless noted
row,SMILES,growth
1,CC1=CC[C@@H]2CC[C@]3(C)[C@H](CC[C@@H]4[C@@]5(C)CCCNC(C)(C)[C@@H]5CC[C@]43C)[C@H]2[C@@H]1C,-47.2% (active)
2,NC(=S)N/N=C/c1ccc(OC(=O)COc2ccc(Cl)cc2)cn1,24.6% (inactive)
3,COc1ccc(Cc2cnc(NC(=O)c3ccc4c(c3)OCCO4)s2)cc1,19.1% (inactive)
4,CCCCCc1c(C)[nH]c(/C=C2\N=C(c3ccc[nH]3)C=C2CC)c1C,-92.1% (active)
5,OC(c1cc(-c2ccccc2)nc2ccc(Cl)cc12)C1CCCCN1 (stereo not given),-17.1% (active)
6,O=C(Nc1ccc(Cl)c(Cl)c1)NC(CO)(CO)CO,95.9% (inactive)
7,N#CCCN(CCCN1CCOCC1)CN1C(=O)c2ccccc2C1=O,92.2% (inactive)
8,C=CC(=O)Nc1cc2c(Nc3ccc(F)c(Cl)c3)ncnc2cc1OCCCN1CCOCC1,-31.5% (active)
9,CCCSC1=NC2C(N(CC)C(=O)N2CC)N1/N=C/C=C/c1ccccc1[N+](=O)[O-] (stereo not given),29.9% (inactive)
10,COc1cc(C(=O)/C=C/c2c(C)n([O-])c3ccc(Cl)cc3[n+]2=O)cc(OC)c1OC,27.6% (inactive)
11,CCCc1cc2c(cc1CN(Cc1cc3c(cc1CCC)OCO3)C(=N)OCC)OCO2,60.8% (inactive)
12,Cn1cc(Nc2nccc(-c3ccc(N4CCCC4)c(C#N)c3)n2)cn1,61.8% (inactive)
13,N=C1CC(=O)NN1C(=O)CSc1nc2sc3c(c2c(=O)n1-c1ccc(Cl)cc1)CCCC3,106% (inactive)
14,Nc1ccc(NC(=O)c2cccc(N)c2)cc1,94.2% (inactive)
15,COc1cccc(-c2nnc(COc3ccc(-c4nc5ccc(C)cc5[nH]4)cc3OC)o2)c1,71% (inactive)
16,O=C(Nc1ccc(F)cc1)c1ccccc1,98.3% (inactive)
17,CC(C)(C)Nc1nc2c(OCCc3ccccc3)cccn2c1-c1ccc(Cl)cc1,-22.4% (active)
18,NS(=O)(=O)c1ccc(-c2cc(-c3nnc(SCC(=O)Nc4ccc(C(=O)/C=C/c5ccc(Cl)cc5)cc4)n3-c3ccccc3)c3ccccc3n2)cc1,84.5% (inactive)
19,CC1(C)CC[C@]2(CN)CC[C@]3(C)C(=CC[C@@H]4[C@@]5(C)CCCNC(C)(C)[C@@H]5CC[C@]43C)[C@H]2C1,96.1% (inactive)
20,COc1cc(NS(C)(=O)=O)ccc1Nc1c2ccc(Cl)cc2nc2c(OC)cccc12,-34.1% (active)

row,SMILES,growth
1,Cc1ccc2c(c1)CC(O)CC1C(=O)N(CCO)CC(=O)N21 (stereo not given),96% (inactive)
2,N#Cc1c(-c2ccccc2)nc2c(c(-c3ccccc3)nn2-c2ccccc2)c1-c1ccc(O)cc1,38.3% (inactive)
3,C#CCNC(=S)N/N=C(\C)c1ccccn1,-31.4% (active)
4,N=c1c2cc(-c3ccccc3)oc2ncn1/N=C/c1ccccc1,53.7% (inactive)
5,CC1(C)Cc2c(cn(Cc3ccccc3)c2-c2ccccc2)-c2oncc21,88.5% (inactive)
6,O=C(COc1ccc(/C=C2\Cc3ccc(Cl)cc3C2=O)cc1)Nc1nccs1,98.8% (inactive)
7,O=C(O)c1cccc2c1C(=O)N(c1ccc3c(c1)Cc1ccccc1-3)C2=O,107% (inactive)
8,O=C(Nc1cccc(Cl)c1)Nc1cc2ncncc2cc1OCc1cccc(F)c1,-2.43% (active)
9,CCN(CCCNC(=O)Cc1cc(=O)oc2cc(N(C)C)ccc12)CCNc1ccnc2cc(Cl)ccc12,52% (inactive)
10,Cc1cc(=O)oc2c1ccc1oc(C#N)c(C)c12,114% (inactive)
11,Cc1ccc(N(CSc2ccc(Cl)cc2)CSc2ccc(Cl)cc2)cc1,91.5% (inactive)
12,COc1ccc(-c2cc(-c3ccc(N(C)C)cc3)nc(NC(=O)c3cccnc3)n2)cc1,106% (inactive)
13,O=C(N(c1ccccc1)c1ccccc1)n1ccc2nc(Cl)nc(Cl)c21,-0.952% (active)
14,S=C(Sc1ccc(Cl)cc1)Sc1ccc(Cl)cc1,-37.6% (active)
15,CC(c1ccccc1)N(C)C (stereo not given),86% (inactive)
16,CCCN1C2CCC1/C(=C\c1ccc(OC)cc1)C(=O)/C2=C/c1ccc(OC)cc1,55.9% (inactive)
17,Cn1c2c(c(=O)[nH]c1=O)NC1=C(C(=O)c3ccccc31)C1(C=C(O)c3ccccc31)N2 (stereo not given),100% (inactive)
18,C=CCn1c(SCC(=O)Nc2ccc(C(=O)/C=C/c3cc(OC)c(OC)c(OC)c3)cc2)nnc1-c1ccc(OC)cc1,-26.5% (active)
19,O=C1NC(c2ccc(F)cc2)N=C2C(c3ccccc3)=NOC12 (stereo not given),103% (inactive)
20,O/N=C1\c2ccccc2-c2ccc(Br)cc21,108% (inactive)
